Compound activity (PubChem)
Vaccinia mCherry: qHTS for Stage-Specific Inhibitors of Vaccinia Orthopoxvirus: mCherry Reporter Primary qHTS; AID 720579, 2013; Potency, µM (highest dose often 36.5 µM), inactives show top-dose activity change, negative = inhibition, actives largely listed as inhibitors; 310,000 tested, 0.63% active; Vaccinia virus mCherry reporter infection, fluorescence; calls by dose curve; tested in A549 cells; also: nearly all actives have a fitted effect of over 35% in size
Pf growth 96h: Primary qHTS for delayed death inhibitors of the malarial parasite plastid, 96 hour incubation; P. falciparum luciferase reporter growth, 96 h; Potency, µM (titrated, usually from 28.7 µM), inactives show top-dose activity change, negative = inhibition, usual class: inhibitors; 320,000 tested, 6.9% active
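Two parasite generations (96 h, 37 C, 5% CO2) of compound exposure in infected erythrocytes (0.05% parasitemia, 2% hematocrit). Luciferase-reporter P. falciparum; decreased luminescence indicates inhibited growth, aimed at apicoplast-acting delayed death.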
Pf growth 48h: Primary qHTS for delayed death inhibitors of the malarial parasite plastid, 48 hour incubation | P. falciparum luciferase growth in erythrocytes, 48 h | Potency, µM (titrated, usually from 28.7 µM), for the others: at the highest dose activity change, negative = inhibition, actives largely listed as inhibitors | 310,000 tested, 5.9% active
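Parasite viability was followed by luminescence of a genomically integrated firefly luciferase. Cultures held 0.1% parasitemia at 2% hematocrit (final), incubated under 5% CO2 at 37 C.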
VACV Venus inh: qHTS for Stage-Specific Inhibitors of Vaccinia Orthopoxvirus: Venus Reporter Primary qHTS; Vaccinia virus Venus reporter expression, fluorescence; Potency, µM (top dose mostly 36.5 µM), without a hit: at the highest dose activity change, negative = inhibition, hits mostly inhibitors; 330,000 tested, 0.46% active; AID 720580, 2013; calls by dose curve; tested in A549 cells; also: nearly all actives have a fitted effect of over 30% in size
AMA1 RON2 block: qHTS for Inhibitors of AMA1-RON; Towards Development of Antimalarial Drug Lead: Primary Screen | Plasmodium falciparum AMA1 (3D7) - RON2 peptide interaction | AlphaScreen AMA1-biotinylated RON2 peptide binding | Potency, µM (titrated, usually from 58.2 µM), inactives show at the top dose activity change, negative = inhibition, most hits filed as inhibitors | 360,000 tested, 0.2% active | AID 720542, 2013;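 also: 0% = vehicle wells and -100% = peptide control; nearly all actives have a fitted effect of over 45% in size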
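AMA1 (3D7) with his tag at 25 nM final met compounds first, then biotinylated RON2 peptide at 25 nM; detection used donor plus acceptor beads, 10 µg/mL apiece, read by AlphaScreen after 30 min at room temperature.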
* = called active by the depositor; i = inactive; ? = inconclusive; . = no result given; [ ] = remark or other dose. Sampled rows, rich in hits. Any-hit rate of the full collection: about 8.7%. Unless noted, calls follow the shape of the dose curve; as a rule, active = well fitted curve in the direction sought with a large enough effect; inconclusive = small, poorly fitted or top-dose-only effect, or another doubt; inactive = no such curve, though single readings can be large; an effect the other way counts as inactive or inconclusive. Unless noted, % is scaled to controls: 0 for no effect and ±100 for the full control effect; potency is read from the fitted curve at half-maximal effect.

SMILES	Vaccinia mCherry	Pf growth 96h	Pf growth 48h	VACV Venus inh	AMA1 RON2 block
COc1ccc(C)cc1NC(=O)C(NS(=O)(=O)c1cccs1)c1ccccc1 (stereo not drawn)	-7%	.	.	10%	.
N#Cc1ccc(NC(=O)COCc2cc(-c3ccc(F)cc3)on2)cc1	-10%	.	.	-3%	.
COCCCNC(=S)N1CCN(c2nc(-c3ccc(F)cc3)cs2)CC1	.	?	?	.	-20%
O=C(c1ccccc1Cc1ccccc1)N1CCN(S(=O)(=O)c2ccccc2[N+](=O)[O-])CC1	-12%	13µM*	?	-26%	-14%
Cc1cc(NC(c2ccc(Cl)cc2)c2ccc3cccnc3c2O)no1 (stereo not drawn)	.	0.33µM*	.	?	-30%
CCOC(=O)c1c(/N=C/c2cc(OC)cc([N+](=O)[O-])c2O)sc(C)c1C	-13%	-30%	13%	-9%	-2%
Nc1c(S(=O)(=O)c2ccccc2)c2nc3ccccc3nc2n1/N=C/c1cccc(O)c1	.	4%	-25%	11µM*	-5%
O=C(Nc1ccc(S(=O)(=O)N2CCOCC2)cc1)c1ccc(CN2CCc3ccccc3C2)cc1	.	-62%	12µM*	?	-10%
Cc1cc(C)n(-c2nc(N(C)C)nc(N3CCOCC3)n2)n1	.	-9%	.	.	13%
O=C1c2cccc3c(N4CCOCC4)c([N+](=O)[O-])cc(c23)C(=O)N1c1cccc2ccccc12	i	10µM*	?	0%	0%
O=C(Nc1ccc(F)cc1)Nc1nnc(Cc2ccccc2)s1	i	4.7µM*	?	-4%	2%
COC(=O)[C@]1(C)N[C@H](c2ccc(-c3ccc(Cl)c(Cl)c3)c(OC)c2)[C@@H]2C(=O)N(C)C(=O)[C@@H]21	?	3.3µM*	5.2µM*	?	-16%
COc1ccc(CCNC(=O)C2(c3cccs3)CCOCC2)cc1OC	-11%	.	.	7%	.
Cc1ccc(NC(=O)c2cc([N+](=O)[O-])ccc2N2CCOCC2)cc1S(=O)(=O)N1CCOCC1	-4%	?	?	-12%	-9%
COc1ccc(-c2cc(C(F)(F)F)nc(S(=O)(=O)CCCC(=O)Nc3cccnc3Cl)n2)cc1OC	?	-9%	12µM*	?	-8%
CCC1CN(CCNC(=O)c2ccc3c(c2)OCCO3)Cc2cc(OC)ccc2O1 (stereo not drawn)	-9%	.	.	0%	.
CC(=O)N1CCc2cc(Br)cc(S(=O)(=O)CCC(=O)N3CCN(c4cccc(C)c4C)CC3)c21	?	.	.	-18%	.
COc1ccc(-c2csc(NC(=S)NC(=O)c3cccs3)n2)cc1OC	i	?	12µM*	-26%	53%
O=c1[nH]cnc2c1sc1nc3c(c(-c4ccc(Cl)cc4)c12)CCC3	.	?	.	2.8µM*	7%
O=C(Nc1ccc(Cl)cc1)Nc1nc(-c2ccccc2O)cs1	.	?	1.7µM*	.	43%
C#CCSc1nnc(-c2ccc(O)cc2)o1	-6%	-23%	i	-22%	-6%
CC(C)(C)CN1CCNC(=O)C1CC(=O)NCCc1ccccc1C(F)(F)F (stereo not drawn)	.	184%	?	.	29%
Cc1ccc(NC(=O)C2CCN(c3nc(-c4ccc(C(C)C)cc4)no3)CC2)c(Cl)c1	-8%[7.34 µM]	.	.	-5%[7.34 µM]	.
CCOC(=O)c1c(NC(=O)CSc2nnnn2-c2ccccc2)sc2c1CC(C)(C)NC2(C)C	-28%	2.6µM*	6.6µM*	?	3%
CCCCC/C(C=O)=C/c1ccccc1	.	0%	-2%	.	.
SMILES	Vaccinia mCherry	Pf growth 96h	Pf growth 48h	VACV Venus inh	AMA1 RON2 block
CCO[C@H]1[C@H](NC(=O)c2cccnc2)c2ccccc2C12CCN(C(=O)c1ccoc1)CC2	-3%	.	.	6%	.
Cc1ccc(CSc2ncnc3c2cnn3Cc2ccccc2)cc1	.	.	-2%	.	11%
C=CCn1c(SCC(=O)NC(=O)NCCC)nnc1C1CCCCC1	.	?	?	-14%	1%
CCCCCCCCNC(=O)/C(C#N)=C/c1ccccc1[N+](=O)[O-]	-3%	?	13µM*	-19%	?
CCc1ccc2[nH]c(=O)c(CN(Cc3cccnc3)Cc3nnnn3Cc3ccccc3)cc2c1	-5%	.	.	-24%	.
COC(=O)CN1C(c2cccc(Cl)c2)=Nc2ccc(Cl)cc2C1c1ccccc1 (stereo not drawn)	-2%	1.7µM*	2.3µM*	0%	-27%
CC(C)n1cc(/C=C/c2cc[n+](C)cc2)c2ccccc21	?	?	0.52µM*	126%	6%
CC1CCCCC1NC(=O)CCCCCn1c(=S)[nH]c2ccccc2c1=O (stereo not drawn)	i	?	?	-21%	91%
CCOC(=O)Cc1ccc(NC(=O)Nc2cccc(OCc3cc(=O)n4cc(C)ccc4n3)c2)cc1	-16%	.	.	-9%	.
CCOC(=O)c1cc(-c2ccccc2)n(-c2cccc(C(=O)N(C)c3ccc(C)cc3)c2)c1C	i	.	.	?	.
Cc1ccc(-n2nnc3c(=O)n(Cc4ccccc4C)cnc32)cc1	i	10%	1%	-15%	-5%
COc1ccc(NC(=O)C(c2ccc(OC)cc2)N(C)C(=O)CC2NC(=O)NC2=O)cc1 (stereo not drawn)	-1%	12µM*	16%	-10%	-8%
CC1=C(C(=O)Nc2cc(C(=O)N3CCN(c4cccc(C)c4C)CC3)ccc2C)SCCO1	-18%[7.34 µM]	10µM*	-13%	-6%[7.34 µM]	-10%
O=c1cc(O)nc(SCc2ccccc2)n1-c1ccc(F)cc1	.	?	2.9µM*	.	-8%
Fc1ccc(C(c2nnnn2C2CCCC2)N2CCN(Cc3ccccc3)CC2)cc1 (stereo not drawn)	i	.	9.3µM*	-9%	35%
CCOc1ccc(/C=C2/Sc3ccc(C(=O)NCC4CCCO4)cc3N(C)C2=O)cc1OC (stereo not drawn)	.	13µM*	8.3µM*	.	-17%
NC(=O)CC(NC(=O)c1ccc(Br)cc1)c1ccc(N2CCN(c3ccccc3)CC2)c([N+](=O)[O-])c1 (stereo not drawn)	-23%	-15%	15%	-23%	-25%
O=C(O)c1cc(Nc2nc(N3CCOCC3)nc(N3CCOCC3)n2)ccc1Cl	.	-8%	-8%	.	-9%
O=C1c2ccccc2C(=O)c2ccccc21	-9%	15µM*	?	-5%	.
CCOC(=O)c1c(NC(C)=O)sc2c(O)c(CN3CCN(CC)CC3)ccc12	-18%	-17%	10µM*	-16%	16%
NC(=O)c1c(NC(=O)CN2CCOCC2)sc2c1CCC2	.	13%	13%	56%	15%
